Sfp inh – blocks B. subtilis Sfp PPTase activity | Q9F4F7 | Biochemical Sfp PPTase activity, qHTS | Potency, µM, for the others: largest response in the series, negative = inhibition, usual class: inhibitors | actives 3.5% (n = 310,000) | AID 1490;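 note: the enzyme is Sfp with the accession as filed and its product quenches rhodamine fluorescence; potency is the fitted concentration of half-maximal effect; 0% = enzyme reaction without inhibitor and -100% = no enzyme wells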
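Reaction rates are the 30-min fluorescence difference (ex 525, em 598 nm) in wells containing 15 nM Sfp, 5 uM rhodamine-CoA and 12.5 uM BHQ-2-YbbR at pH 7.6 with 10 mM MgCl2.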
Tau fibril FP – inhibitors of human tau fibril formation; P10636; K18 P301L tau heparin fibrillization, Alexa594 FP, 6 h; Potency, µM (highest dose often 57.7 µM), for the others: at the top dose activity, negative = inhibition, actives largely listed as inhibitors; actives 0.39% (n = 280,000); AID 1468; note: potency is the fitted concentration of half-maximal effect; nearly all actives have a fitted effect of over 55% in size
Target sequence (P10636 561-689 P618L limits assumed): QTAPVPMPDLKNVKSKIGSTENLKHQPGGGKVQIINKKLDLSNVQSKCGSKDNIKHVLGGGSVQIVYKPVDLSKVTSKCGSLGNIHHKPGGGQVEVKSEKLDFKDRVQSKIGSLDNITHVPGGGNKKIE
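Compound effects on tau fibrillization are measured by Alexa 594 fluorescence polarization (ex 555, em 632 nm). K18 P301L tau is used at 15 uM with 0.24 uM labeled tracer, and 20 uM heparin induces aggregation over 6 hr at 37 C.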
FBPA coupling cs – counter-screen for Giardia aldolase inhibitors: coupling enzyme system; coupling enzyme system counterscreen, AmpLite Red fluorescence; AID 2472; activity change, negative = inhibition, % at 58.2 µM, hits read low; actives 0.67% (n = 290,000); in the data active = activity change below about -30%
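Coupling enzymes only (glyceraldehyde-3-phosphate) + compound, at 57.5 uM final, 10 min RT; add substrate/coupling/AmpLite Red mix, 20 min RT; fluorescence ex 525/em 598 nm. Actives flag coupling-system interference.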
Tau ThT inhib – inhibitors of human tau fibril formation, thioflavin T binding | Potency, µM (series often up to 57.4 µM), inactives show at the top dose activity, negative = inhibition, actives largely listed as inhibitors | actives 2.1% (n = 270,000) | AID 1460 | recombinant tau K18 P301L, heparin-induced fibrillization, ThT fluorescence | P10636; note: potency is the fitted concentration of half-maximal effect; nearly all actives have a fitted effect of over 55% in size
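Fibril formation assay: tau K18 P301L at 15 uM with trace Alexa 594 label, heparin inducer 20 uM, pH 7 sodium acetate buffer, 37 C for 6 hr; endpoint ThT signal.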
Tau fluor cs – counter-screen for tau fibril formation inhibitors; tau K18 P301L Alexa594 fluorescence, heparin fibrillization; Potency, µM (top dose mostly 57.7 µM), for inactives: top-dose activity change, negative = decrease; actives 0.93% (n = 280,000); AID 1463; note: potency is the fitted concentration of half-maximal effect; nearly all actives have a fitted effect of over 55% in size
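Human tau K18 P301L (15 uM unlabeled, 0.24 uM Alexa 594-labeled) in 100 mM sodium acetate pH 7 with 20 uM heparin, 6 hr at 37 C. ThT 30 uM added, 1 hr ambient; Alexa 594 FP and total fluorescence read at 555/632 nm.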
G9a block – inhibitors of human histone lysine methyltransferase G9a | G9a H3K9 monomethylation, AlphaScreen, 2 h | Potency, µM (titrated, usually from 102 µM), without a hit: at the top dose activity, negative = inhibition, most hits filed as inhibitors | actives 8.8% (n = 350,000) | AID 504332; note: potency is the fitted concentration of half-maximal effect; nearly all actives have a fitted effect of over 75% in size
Target sequence (Q96KQ7 913-1193 limits assumed): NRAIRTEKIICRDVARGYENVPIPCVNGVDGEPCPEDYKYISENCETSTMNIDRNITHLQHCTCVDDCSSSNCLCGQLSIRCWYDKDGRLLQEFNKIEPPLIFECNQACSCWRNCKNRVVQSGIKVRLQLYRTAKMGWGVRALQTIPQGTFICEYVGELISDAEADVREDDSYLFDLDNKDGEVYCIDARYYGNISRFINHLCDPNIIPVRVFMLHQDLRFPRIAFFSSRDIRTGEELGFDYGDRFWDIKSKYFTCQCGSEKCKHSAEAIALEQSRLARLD
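AlphaScreen detection with an anti-monomethyl H3K9 antibody quantified product after a 2 h room-temperature reaction containing 500 nM biotinylated H3K9 peptide, 20 µM SAM and 20 nM enzyme, which had been preincubated 15 min with compound.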
Active calls of the source: *; ? = inconclusive; / = no result shown; ! = not confirmed by another sample; [ ] = dose if it differs, or a comment. A selection: hits, their analogues and other compounds. The true share with any hit is near 11%. Unless noted, calls come from the whole dose curve; as a rule, active = well fitted curve in the direction sought with a large enough effect; inconclusive = small, poorly fitted or top-dose-only effect, or another doubt; inactive = no such curve, though single readings can be large; an effect the other way counts as inactive or inconclusive. Unless noted, % is set by controls: 0 for no effect and ±100 for the full control effect.

SMILES	Sfp inh	Tau fibril FP	FBPA coupling cs	Tau ThT inhib	Tau fluor cs	G9a block
N#Cc1nc(-c2ccco2)oc1NCc1cccnc1	-2%	0%	2	-4%	-1%	-6%[12.7 µM]
COCCN(CCOC)S(=O)(=O)c1ccc(C(=O)Nc2nnc(C3CC3)o2)cc1	-26%	8%	5	-4%	9%	10%[12.7 µM]
CC1CCCN(C(=O)CSc2c3c(nc4cc(Cl)ccc24)CCCC3)C1 (centres undefined)	/	10%	/	-14%	-5%	-34%[59 µM]
O=C(Cn1c(=O)n(Cc2ccc(C(=O)NCc3ccccc3Cl)cc2)c(=O)c2ccccc21)Nc1ccc(F)c(Cl)c1	/	14µM*	/	-2%	-17%	2%[59 µM]
CCC(c1n[nH]c(=S)n1-c1ccccc1)N(C)C (centres undefined)	-8%	0%	0	-9%	-6%	8.9µM*
C/C(Cn1nnc([N+](=O)[O-])n1)=N\NC(=O)c1ccc(O)cc1	5%	-3%	-29	/	-8%	-3%
O=C(O)CCNc1cc(N2CCN(C(=O)c3ccco3)CC2)c2noc3c2c1C(=O)c1ccccc1-3	-23%	/	-25	/	/	10µM*
Cc1cc(C(=O)CN2C(=O)NC(C)(c3cccc(Br)c3)C2=O)c(C)n1Cc1ccco1 (centres undefined)	-3%	8%	-1	-16%	-18%	50µM*
COC(=O)C(=C/C=C/c1ccco1)C(=O)OC	-1%	-9%	-1	?	-15%	45µM*
COc1ccc2c(c1)O[C@@H](c1ccc3c(c1)OCO3)[C@H](OC(=O)N[C@H]1CCCc3ccccc31)C2=O	-9%	-5%	1	-12%	-9%	/
CCCn1c(-c2ccc(F)cc2)nc2c(N3CCN(C)CC3)nc(C)nc21	9%	?	2	-2%	-6%	/
Cc1cc(NC(=O)CCN2C(=O)/C(=C\c3ccccc3Cl)SC2=S)no1	50µM*	5%	4	-20%	-22%	8%
COc1cc2cc(CCCOC(=O)c3ccc(C(F)(F)F)cc3)oc(=O)c2cc1OC	/	/	/	/	/	4%[2.33 µM]
CC(Sc1nnc(NC2CCCCC2)s1)C(=O)Nc1ccc2c(c1)C(=O)c1ccccc1C2=O (centres undefined)	6%	14%	-7	?	16µM*[quencher]	3.5µM*
COc1ccc(NC(=O)CSc2nnnn2Cc2ccccc2)cc1	-11%	-6%	1	-8%	-11%	27%
N#Cc1c(N2CCOCC2)nc(-c2ccco2)c2c1CCCC2	45µM*	0%	11	-14%	-1%	22µM*
O=C(c1ccc2[nH]c(=O)c(=O)[nH]c2c1)N1CCc2ccccc21	5%	/	/	/	/	/
Cc1ccc(CNC(=O)CNC(=O)[C@@H]2Cc3ccccc3CN2)cc1	-4%	/	0	/	/	?
CCOc1ccc(C2C(C(=O)c3ccc(C)o3)=C(O)C(=O)N2Cc2cccnc2)cc1 (centres undefined)	0%	/	/	/	/	40µM*
CCOC(=O)c1c(-c2ccc(C)o2)csc1NC(=O)CN1CCOCC1	45µM*	4%	-1	-26%	-15%	50µM*
Cc1ccc2c(=O)n3c(nc2c1)C(Cc1ccccc1)NC(=O)c1ccc(Cl)cc1-3 (centres undefined)	/	/	/	/	/	10%[2.33 µM]
CSc1nc(=O)c2c(n1C)NC(=O)CC2c1cc(F)cc(F)c1 (centres undefined)	/	-5%	/	0%	-7%	?
COc1ccc(N/C=C\C(=O)c2ccc3ccccc3c2)cc1	12%	/	2	/	/	?
CC(C)(C)OC(=O)N/N=C/c1ccc(Br)cc1	1%	0%	-1	-8%	-6%	-32%
CCCn1c2ccc(F)cc2c2nnc(NN)nc21	-19%	-6%	-9	?	-8%	50µM*
SMILES	Sfp inh	Tau fibril FP	FBPA coupling cs	Tau ThT inhib	Tau fluor cs	G9a block
c1ccc(Oc2cccc(OCCn3cncn3)c2)cc1	-6%	4%	2	-1%	-2%	1.8µM*
CCOc1cc(/C=C\c2nc(O)c([N+](=O)[O-])c(=O)[nH]2)ccc1OC(C)C	-4%	/	2	/	/	?
COc1ccc(NC(=O)CN(C)C(=O)c2cccc(S(=O)(=O)N3CCN(Cc4ccccc4)CC3)c2)cc1	50µM*	/	/	/	/	18µM*
COC(=O)C1=C(C)N(c2ccc(OC)c(OC)c2)C(=O)/C1=C\c1cccs1	-5%	-12%	3	?	-12%	?
COc1cc(/C=N/N2C(=O)CSC2=S)cc(Br)c1O	-6%	?	-4	13µM*	?	45µM*
Cc1cc(C(=O)COC(=O)CC2Sc3ccccc3NC2=O)c(C)n1-c1ccccc1 (centres undefined)	1%	0%	-6	?	-30%	?
Cc1cc(C)n(-c2nc(NCC(C)O)c3c4c(sc3n2)COC(C)(C)C4)n1 (centres undefined)	8%	2%	2	-10%	1%	/
Cc1ccc(C)c(OCCCNC2CCCC2)c1C	11%	-8%	5	-2%	-3%	7.1µM*
O=C(CC1N=C2c3ccccc3N=C(SCC(=O)Nc3ccccc3F)N2C1=O)NCc1cccs1 (centres undefined)	/	1%	/	-17%	-14%	14µM*
N#Cc1c(N(CCO)CCO)nc(N)c2c(N)nc3c(c12)CC(=O)N3CC1CCCO1 (centres undefined)	?	-15%	-38*	?	-15%	/
Cc1ccccc1-c1noc(-c2ccccc2C(=O)NCc2ccco2)n1	45µM*	-19%	4	-7%	-2%	?
O=C(NCCOc1ccccc1F)c1cccc(S(=O)(=O)N2CCN(c3ccccc3)CC2)c1	/	/	/	/	/	40µM*
CC(=O)Oc1cc(OC(C)=O)c2c(=O)cc(-c3ccc(OC(C)=O)c(OC(C)=O)c3)oc2c1	2%	?	1	?	?	/
O=C(CNC1=NCCC1)c1ccc(Cl)cc1	-14%	12%	-36*	-13%	-3%	28µM*
Nc1nc(SCC(=O)c2ccc(F)cc2)n[nH]1	-23%	1%	0	-4%	0%	45µM*
Cc1cc(C)n2nc(SCC(=O)N/N=C/c3cccc(Br)c3)nc2n1	-12%	?	-32*	3%	10%	-14%[59 µM]
COc1ccc(OCC(=O)NNc2c3ccccc3nc3ccccc23)cc1	-22%	?	1	6.3µM*	16µM*[quencher]	0%[59 µM]
CCOc1ccc(-c2nc(SCC(=O)NC3CCCC3)c(-c3ccccc3)[nH]2)cc1OC	/	?	/	?	13µM*[quencher]	?
